A selection: hits, their analogues and other compounds. The true share with any hit is near 3.6%.
CRE Fsk mod – Cell signaling CRE-BLA (Fsk stim). 71,000 tested, 2.5% active. CHO CRE-bla reporter (cAMP response element driving beta-lactamase), forskolin EC10, beta-lactamase ratio. Potency, µM (titrated, usually from 38.2 µM), for inactives: at the top dose activity change, negative = inhibition, actives largely listed as activators. AID 662, 2007; active = well fitted activation curve with a large enough effect in the signal ratio, with a control signal flat, not every such curve was filed as active; inconclusive = small, poorly fitted or top-dose-only effect, or effect the other way, or a change in a side signal; the % refers to the signal ratio; also: % of control where 0% means no effect
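Reporter-gene assay: CHO cells with beta-lactamase behind cAMP responsive elements, co-treated with compound and EC10 NKH 477 for 3 hours at 37 degrees Celsius. Activity came from the 460/530 nm CCF4 emission ratio.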
IkB signaling – IkB Signaling; 110,000 tested, 0.04% active; Potency, µM (highest dose often 57.1 µM), for the others: at the top dose IkBa stabilization activation; ABC-DLBCL IkBa-CBG/CBR dual luciferase ratio, 4 h; response scale: scaled: untreated 0%, proteasome inhibitor 100%; active = well fitted curve in the direction sought with a large enough effect in the signal ratio, not every such curve was filed as active; inconclusive = small, poorly fitted or top-dose-only effect, or a change in a side signal; the % refers to the signal ratio;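 also: the direction sought is a rising ratio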
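In this assay, an IκBα–CBG68 fusion accumulates when IKK-driven degradation is blocked; native CBR normalizes for cell number. OCI-Ly3 cells were treated 4 h with compound and doxycycline, then green and red light read after Chroma-Glo addition.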
ALOX15 inhib – qHTS Assay for Inhibitors of 15-hLO (15-human lipoxygenase) | Polyunsaturated fatty acid lipoxygenase ALOX15 (Homo sapiens), P16050 | purified 15hLO-1, xylenol orange hydroperoxide absorbance | Potency, µM (series often up to 57.1 µM), inactives show top-dose activity change, negative = inhibition, hits mostly inhibitors | 74,000 tested, 1.4% active | AID 887, 2007; also: % is scaled to controls: 0 for no effect and ±100 for the full control effect; nearly all actives have a fitted effect of over 55% in size
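Purified human 15hLO-1 (40 nM final) in 25 mM Hepes pH 7.5, 0.01% Triton X-100 was preincubated with compound 15 min at room temperature, then reacted 6 min with 50 uM arachidonic acid; hydroperoxide detected by Fe-XO, 573/405 nm absorbance ratio.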
Tau fil binding – qHTS Assay for Tau Filament Binding | Microtubule-associated protein tau (Homo sapiens), P10636 | recombinant tau filaments, thioflavin S fluorescence, 15 h; filaments grown with octadecylsulfate alongside compound | Potency, µM (top dose mostly 57.1 µM), inactives show at the highest dose activity change, negative = inhibition | 71,000 tested, 2% active | AID 596, 2007;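 also: % is scaled to controls: 0 for no effect and ±100 for the full control effect; actives lower thioflavin S fluorescence by blocking filaments or displacing dye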
Target sequence (P10636 whole entry, looked up): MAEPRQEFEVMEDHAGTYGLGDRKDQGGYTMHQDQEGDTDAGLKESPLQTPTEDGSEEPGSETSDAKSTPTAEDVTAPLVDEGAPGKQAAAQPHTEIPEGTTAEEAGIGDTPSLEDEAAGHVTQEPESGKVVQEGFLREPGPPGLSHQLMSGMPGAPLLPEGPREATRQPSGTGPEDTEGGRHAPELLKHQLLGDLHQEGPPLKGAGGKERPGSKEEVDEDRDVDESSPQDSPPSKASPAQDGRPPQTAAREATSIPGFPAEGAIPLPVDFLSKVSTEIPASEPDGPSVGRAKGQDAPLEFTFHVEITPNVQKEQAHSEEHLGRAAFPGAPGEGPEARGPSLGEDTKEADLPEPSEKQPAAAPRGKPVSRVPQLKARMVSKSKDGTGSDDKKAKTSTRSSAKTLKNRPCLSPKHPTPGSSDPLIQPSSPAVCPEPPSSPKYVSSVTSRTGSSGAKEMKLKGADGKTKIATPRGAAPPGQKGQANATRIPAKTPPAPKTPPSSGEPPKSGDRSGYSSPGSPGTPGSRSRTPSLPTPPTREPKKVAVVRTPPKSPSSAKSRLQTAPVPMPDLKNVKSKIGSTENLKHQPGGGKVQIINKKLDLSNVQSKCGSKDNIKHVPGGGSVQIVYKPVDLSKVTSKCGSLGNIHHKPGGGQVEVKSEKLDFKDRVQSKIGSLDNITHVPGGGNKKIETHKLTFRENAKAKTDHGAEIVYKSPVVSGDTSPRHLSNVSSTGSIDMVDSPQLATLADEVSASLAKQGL
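Recombinant tau protein (human, 1 uM final) plus 30 uM ODS in HEPES pH 7.4 with NaCl, DTT and thioflavine S. Compound present from the start; fluorescence at 510 nm after 15 h, 37 C.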
Hsp90 Hop PPI – qHTS Assay for Disrupters of an Hsp90 Co-Chaperone Interaction; Hsp90 C-terminal peptide / TPR2A (Hop) interaction, human; AlphaScreen TPR2A-His6 binding biotin-Hsp90 C-terminal peptide; Potency, µM (highest dose often 57 µM), for the others: at the highest dose activity change, negative = inhibition; 71,000 tested, 0.44% active; active = well fitted curve in either direction with a large enough effect; inconclusive = small, poorly fitted or top-dose-only effect, or another doubt; also: % is scaled to controls: 0 for no effect and ±100 for the full control effect
* = called active by the depositor; i = inactive; ? = inconclusive; nt = no result given; [ ] = another dose, or the depositor's remark. Unless noted, calls follow the shape of the dose curve; as a rule, active = well fitted curve in the direction sought with a large enough effect; inconclusive = small, poorly fitted or top-dose-only effect, or another doubt; inactive = no such curve, though single readings can be large; an effect the other way counts as inactive or inconclusive. Potency is read from the fitted curve at half-maximal effect.

SMILES	CRE Fsk mod	IkB signaling	ALOX15 inhib	Tau fil binding	Hsp90 Hop PPI
Cc1ccccc1NC(=O)c1ccc(F)c(S(=O)(=O)N2CCN(c3ccccc3F)CC2)c1	nt	-2%	nt	nt	nt
CCc1ccc(NS(=O)(=O)c2ccc3[nH]cc(C(=O)NCCCOC(C)C)c(=O)c3c2)cc1	nt	-1%	nt	nt	nt
CCOC(=O)N1CCC(NC(=O)C(CC(C)C)NC(=O)C2CCCCC2)CC1 (stereo unspecified)	0%	1%	16µM*	4%	-2%
COc1ccccc1CCn1c(=O)c(-c2cccc(F)c2)nc2cncnc21	?	2%[11.4 µM]	?	?	-5%
COc1cccc(Cn2c(=O)c(-c3cc(F)cc(F)c3)nc3cnc(N4CCNCC4)nc32)c1	?	0%[11.4 µM]	-2%	4µM*	16%
COc1ccccc1OCCn1c(COc2cc(C)ccc2C)nc2ccccc21	nt	-2%	nt	nt	nt
COc1ccccc1CCn1c(=O)c(-c2ccc(F)c(F)c2)nc2cncnc21	10µM*	0%[11.4 µM]	-23%	-22%	-4%
CCOC(=O)c1[nH]c2ccc(C)cc2c1NC(=O)CN1CCCCC1	2%	1%	-2%	-2%	-4%
OCCN1CCN(C(=S)c2ccc(Cl)c(Cl)c2)CC1	9%	-1%	-4%	7%	?
N#Cc1cc2ccccc2nc1SCC(=O)Nc1ccc(S(=O)(=O)N2CCCC2)cc1	-1%	-1%	-4%	16µM*	-1%
COc1ccccc1NC(=O)N(Cc1ccc2c(c1)OCO2)Cc1nc2ccccc2c(=O)[nH]1	?	5%	1%	5%	-4%
COc1ccc(-n2c(=O)c(-c3cc(F)cc(F)c3)nc3cnc(N4CCNCC4)nc32)cc1	?	0%[11.4 µM]	3%	3.2µM*	2%
Cc1ccccc1OCCSc1nnc(-c2ccc([N+](=O)[O-])cc2)o1	nt	-2%	nt	nt	nt
O=c1c(-c2ccc(Cl)cc2)nc2cnc(N3CCOCC3)nc2n1Cc1ccc(F)cc1	6.3µM*	-1%[11.4 µM]	18%	-7%	-2%
Cc1cc(O)c(-c2cc(O)c(C)cc2O)cc1O	-8%[7.6 µM]	0%[11.4 µM]	1.6µM*	0%[11.4 µM]	-2%[11 µM]
COc1ccc(OC)c(Nc2nc(-c3cccs3)cs2)c1	?	5%	-15%	16µM*	-13%
COCCCNC(=O)c1ccc2c(c1)nc1n2CCCCC1	nt	-1%	nt	nt	nt
COC(=O)c1sc(N2C(=O)C(O)=C(C(=O)c3ccc(C)o3)C2c2ccc(F)cc2)nc1C (stereo unspecified)	4µM*	0%	6%[11.4 µM]	-18%[11.4 µM]	-15%[11 µM]
c1cncc(-c2nccc(NCc3cccs3)n2)c1	2.5µM*	3%[11.4 µM]	?	-10%	7%
COc1ccc2[nH]cc(CCNc3cc(-c4ccc5c(c4)OCO5)ncn3)c2c1	?	-2%[11.4 µM]	13µM*	?	-22%
COc1cc(-c2nc(S(=O)(=O)c3ccccc3)c(N3CCOCC3)o2)cc(OC)c1OC	1.3µM*	-1%	2%	6%	-11%
CN(C)C(=O)c1ccc(-c2nc(-n3ccnc3)c3ccccc3n2)cc1	?	0%[11.4 µM]	12%	8%	-2%
CC(=O)C1=C(C)NC(SCC(=O)c2ccc(F)cc2)=C(C#N)C1c1ccco1 (stereo unspecified)	?	?	20µM*	77%	17%
Cc1nn(C)c2c1c(-c1ccccc1)cc(=O)n2C(C)C(=O)NCc1ccc(F)cc1 (stereo unspecified)	nt	-1%	nt	nt	nt
COC(=O)c1ccccc1NC(=O)c1sc2nc(C)cc(C)c2c1NC(=O)c1ccccc1Cl	nt	-2%	nt	nt	nt
SMILES	CRE Fsk mod	IkB signaling	ALOX15 inhib	Tau fil binding	Hsp90 Hop PPI
COc1ccc(Br)cc1CNc1ccc(O)cc1	-12%	30%	?	32µM*	?
COc1cccc(Cn2c(=O)c(-c3cccs3)nc3cnc(OCc4ccccc4)nc32)c1	1.3µM*	4%[11.4 µM]	-12%	54%	-4%
COCCn1c(=O)c(-c2cc(F)cc(F)c2)nc2cnc(N3CCOCC3)nc21	6.3µM*	4%[11.4 µM]	0%	30%	-1%
Nc1nc(-c2cccs2)c(NC(=O)c2ccccc2)s1	2%	?	20µM*	-30%	-19%
Cc1cccc(C)c1NC(=O)CSc1nc2ncccc2o1	nt	1%	nt	nt	nt
CCOC(=O)c1cnc(-n2cc(C)cn2)nc1NCc1ccc2c(c1)OCO2	2.5µM*	1%	82%	45%	-6%
NC(N)=N/N=C\c1ccc(O)c(C(=O)O)c1	6%[7.6 µM]	1%[11.4 µM]	2%[11.4 µM]	-5%[11.4 µM]	-4%[11 µM]
Cc1ccccc1-n1nnnc1SCc1csc(-c2ccccc2)n1	0%	?	-13%	14%	?
N[C@H](Cc1ccc(O)c(I)c1)C(=O)O	2%	-2%	nt	-1%	-3%
COc1ccc(CNC(=O)C(C#N)c2nc3ccccc3nc2N2CCCC2)cc1 (stereo unspecified)	?	-2%	3%	i	-5%
Cc1ccccc1C(=O)Nc1ccc2nc3n(c(=O)c2c1)CCC3	13µM*	13%	5%	-5%	-4%
CCn1c(N2CCN(CC(=O)c3c[nH]c4ccccc34)CC2)nc2c1c(=O)[nH]c(=O)n2C	28%	1%	-16%	-1%	-5%
O=C(Nc1cccnc1)c1cnn2c(C(F)F)cc(C3CC3)nc12	7.9µM*	0%	5%	-9%	2%
COc1ccc(NC(=O)c2oc3ccccc3c2NC(=O)C(C)(C)C)cc1	6%	?	-3%	13µM*	6%
CS(=O)(=O)c1cccc(-c2nnc(NC(=O)c3ccc4c(c3)OCCO4)o2)c1	nt	1%	nt	nt	nt
COc1ccccc1N1CSC2=C(C#N)C(c3ccc(SC)cc3)CC(=O)N2C1 (stereo unspecified)	2%	?	3.2µM*	25µM*	-6%[2.3 µM]
CN1CCN(C(=O)c2cc3nc(-c4ccc(Cl)cc4)cc(C(F)(F)F)n3n2)CC1	?	-2%	5%[11.4 µM]	2.5µM*	-6%[11 µM]
CC(C)N(C(=O)Cn1cc(SCC(=O)Nc2ccccc2C(F)(F)F)c2ccccc21)C(C)C	nt	-1%	nt	nt	nt
CCCn1c(=O)c(C)cn2nc(N)nc12	13µM*	0%	-10%[25.6 µM]	?	3%
Cc1nn2c(=O)cc(COC(=O)c3ccco3)nc2s1	nt	3%	nt	nt	nt
Cc1ccc(Cn2nnc3c(=O)n(Cc4cccc(C)c4)cnc32)cc1	?	?	?	1%	8%
CN1CCN(c2nc(-c3cccc(NS(C)(=O)=O)c3)nc3ccccc23)CC1	?	-2%[11.4 µM]	2%	10%	-1%
CCCN=Cc1sc2ccc(OCC)cc2c1O	15%	3%	-25%	16µM*	-9%
CCCCC#Cc1nc(NC)c2ncn([C@@H]3O[C@@H](CO)[C@H](O)[C@H]3O)c2n1	20µM*	1%	0%[25.6 µM]	7%	2%
COc1cc2c(C)nc3onc(-c4ccccc4)c3c2cc1OC	?	-3%	1%	12%	-2%
COc1ccc(-c2nc3cnc(N4CCOCC4)nc3n(C[C@H]3CCCO3)c2=O)cc1	?	0%[11.4 µM]	3%	116%	-5%
COc1ccc(C(=O)OCCN2CCOCC2)cc1OC	10µM*	-3%	1%	-7%	1%
O=C1c2ccccc2C(O)N1Cc1ccco1 (stereo unspecified)	-5%	0%	-4%	6%	-4%
CN(C)c1ccc(-c2cc(-n3ccnc3)ncn2)cc1	10µM*	0%[11.4 µM]	?	-9%	-9%
CCOC(=O)c1ccc(CC(=O)c2oc3cc(O)ccc3c2C)o1	?	?	20µM*	8%	-12%

Screening data deposited in PubChem by National Center for Advancing Translational Sciences (NCATS).
